{"source": "PubChem BioAssay AID651567", "about": "(National Center for Advancing Translational Sciences (NCATS), 2012)", "note": "Hit rate of the full screen: of about 1,200 compounds, about 10 (0.8%) were called active. Inconclusive results (about 4%) are left out. This excerpt belongs to a sample that is enriched for actives. Unmarked numbers belong to inactive results. Calls come from the whole dose curve; as a rule, active = well fitted inhibition curve with a large enough effect; inconclusive = small, poorly fitted or top-dose-only effect; inactive = no such curve, though single readings can be large or run the other way. % is set by controls: 0 for no effect and ±100 for the full control effect; potency is the fitted concentration of half-maximal effect."}
{"test": "qHTS Assay to Find Inhibitors of Chronic Active B-Cell Receptor Signaling: Hit Validation in OCI-Ly3 Assay", "conditions": "OCI-Ly3 IkB-luciferase reporter, Chroma-Glo luminescence, 4 h; series mostly up to 46.1 µM; activity change, negative = inhibition: at the top concentration", "excerpt": "Diffuse large B-cell lymphoma (DLBCL) is the most common category of non-Hodgkin lymphoma, with ~20,000 new cases per year in the United States. DLBCL should be regarded as a collection of different neoplasms. Microarray gene expression analysis has defined two principal types of DLBCL, named for their similarity to normal B cell stages or activation states: a germinal center B-cell (GCB) type, and an activated B-cell (ABC) type. In ABC-DLBCL, a constitutive high-level activity of the NF-kappaB family of transcription factors has been observed (1) and NF-kappaB target genes are more highly expressed in ABC primary tumors than in GCB tumors. Functional studies have shown a constitutive high-level activity of the IkappaB (inhibitor of kappa-B) kinase (IKK) complex. […] Further analysis of DLBCL primary tumors for NF-kappaB target gene expression imply that although CARD11 is required for constitutive IKK activity in all ABC-DLBCL lines, mutations in CARD11 may be the root cause of IKK activation only in lines or tumors with such mutations. In other words, CARD11 mutations may explain NF-kappaB activation in only 10% of ABC-DLBCL cases. […] This process has been termed 'chronic active BCR signaling' (CABS). The goal of this screen is to find small-molecule inhibitors of the CABS pathway found in ABC-DLBCL lines using a cell-based assay that measures IkappaBalpa stability, which has already been extensively validated in the OCI-Ly3 line (PubChem AID:445; REF: 4). […] Hits from the primary screen were tested in this selectivity secondary assay. NIH Molecular Libraries Probe Production Network [MLPCN] NIH Chemical Genomics Center [NCGC] MLPCN Grant: R03 DA031086 PI Name: Dr. R. Eric Davis\nCells were seeded in 1536-well plates at 5000 cells/3ul in IMDM medium containing 0.5% FBS, w/o phenol red, L-glutamine, 25 mM HEPES, 3 mg/ml sodium bicarbonate. After centrifugation for 1 min. at 1000 rpm, 23 nl of compounds or DMSO were delivered to each well using a pin tool. Then 1ul 80ng/ml doxycycline was dispensed into white solid 1536-well plates and the plates were incubated at 37C/5% C02 in a cell incubator for 4 hrs. Then 4 ul Chroma-Glo luminescent substrate mix (Promega) was added to each well. The plate was incubated at R.T. for 10-15 min. The plates were measured on a ViewLux plate reader for green luminescence (540/20 nm filter) and red luminescence (618/8 nm filter). The green and red luminescent signals were corrected for red and green luminescence filter overlap using previously determined filter calibration constants (determined using the procedure outlined in the Promega Technical Manual). The %Activity was determined from the ratio of corrected green/red luminescent values. Green luminescent and ratio %Activity was determined by normalizing to the difference in signal between basal cells (0% Activity) and cells incubated with 10 uM of the proteasome inhibitor MG-132 (100% Activity). Red luminescent %Activity was normalized to the difference between red luminesence in basal cells (0%Activity) and zero luminescence (-100% Activity). Concentration-response curves were fitted to the signals arising from the green luminescence (I-kappa-B-alpha-luciferase fusion; IkB-luc) and the red luminescence (unfused luciferase; luc) as well as the calculated ratio. The concentration-effect curves were then classified based on curve quality (r2), response magnitude and degree of measured activity. Compounds were then categorized based on their concentration-response curves for all three datasets (Ikb-luc, luc and ratio).", "units": {"activity change, negative = inhibition": "%"}}
{"smiles": "Cc1ccc2c(c1)C(=O)C(=O)N2CCOc1ccccc1", "activity change, negative = inhibition": -2.23}
{"smiles": "CNC(=O)c1cccc(NC(=O)C(C)c2ccc3cc(OC)ccc3c2)c1", "note": "(configuration not stated)", "activity change, negative = inhibition": -3.81}
{"smiles": "Cc1ccc2nc(SCC(=O)Nc3cc(C(F)(F)F)ccc3N3CCOCC3)[nH]c2c1", "activity change, negative = inhibition": -7.54}
{"smiles": "CCOc1cc(CNc2ccc3c(c2)OCCO3)cc(Br)c1OCC", "activity change, negative = inhibition": -7.23}
{"smiles": "COc1cc(OC)cc(C(=O)NCC(=O)N2CC=C(c3ccccc3)CC2)c1", "activity change, negative = inhibition": -2.46}
{"smiles": "CCN(CC)S(=O)(=O)c1ccc2c(c1)c(=O)c(C(=O)NCCc1ccc(OC)c(OC)c1)cn2C", "activity change, negative = inhibition": -0.826}
{"smiles": "COC(=O)c1cc(C(=O)N2CCN(c3cccc(Cl)c3)CC2)cc([N+](=O)[O-])c1", "activity change, negative = inhibition": -3.03}
{"smiles": "Cc1cc(Cl)n2c(nc3ccccc32)c1C#N", "activity change, negative = inhibition": -0.275}
{"smiles": "CCC1=Nc2cc(C(=O)NCc3ccco3)ccc2Sc2ccccc21", "activity change, negative = inhibition": -2.12}
{"smiles": "c1ccc(-c2cc(-c3nnc4n3N=C(c3ccc5ccccc5c3)CS4)[nH]n2)cc1", "activity change, negative = inhibition": -4.31}
{"smiles": "COc1ccc2c(c1)c(/C=N/Nc1nc3ccccc3[nH]1)c(C)n2C", "activity change, negative = inhibition": -10}
{"smiles": "COc1ccc2c(c1)sc1nc(-c3ccccc3)cn12", "activity change, negative = inhibition": 16.8}
{"smiles": "O=C(c1ccc(Cl)cc1)c1cc([N+](=O)[O-])ccc1N1CCOCC1", "activity change, negative = inhibition": -4.74}
{"smiles": "CCN1C(=O)C(O)(C2COC(C)(C)CC2=O)c2cc(Br)ccc21", "note": "(configuration not stated)", "activity change, negative = inhibition": -6.91}
{"smiles": "COc1ccc(OC)c(C2CC(=O)c3c([nH]c(C(=O)OC(C)C)c3C)C2)c1", "note": "(configuration not stated)", "activity change, negative = inhibition": -5.41}
{"smiles": "COc1ccc(/C=C/C(=O)c2cc(Br)ccc2OC(=O)c2ccco2)cc1OC", "activity change, negative = inhibition": -26.8}
{"smiles": "O=C(/C=C/c1ccccc1)c1ccc(NC2=NCCCS2)cc1", "activity change, negative = inhibition": -4.98}
{"smiles": "Cc1nnc2sc(-c3csc4c3CCCC4)nn12", "activity change, negative = inhibition": -0.641}
{"smiles": "CCN(CC)c1ccc(-c2nn3c(-c4n[nH]c5c4CCC5)nnc3s2)cc1", "activity change, negative = inhibition": -7.08}
{"smiles": "COc1ccc(OC)c(C2C3=C(COC3=O)Nc3cc4c(cc32)OCO4)c1", "note": "(configuration not stated)", "activity change, negative = inhibition": -1.69}
{"smiles": "O=C(CSc1cccc[n+]1[O-])c1cc(Cl)ccc1Cl", "activity change, negative = inhibition": -6.48}
{"smiles": "O=c1cc(-c2cccc(F)c2)[nH]c2ccccc12", "activity change, negative = inhibition": -3.48}
{"smiles": "Cc1ccc(NC(=S)N/N=C/c2c(Cl)cccc2Cl)c(C)c1", "activity change, negative = inhibition": -4.26}
{"smiles": "COC(=O)Nc1nc(-c2ccccc2)c(C(=O)c2ccc(Cl)cc2)s1", "activity change, negative = inhibition": -1.03}
{"smiles": "COc1ccc(/C=C/C(=O)Nc2ccc(-n3nncc3-c3ccc(OC)c(OC)c3)cc2)cc1OC", "activity change, negative = inhibition": -1.06}
{"smiles": "Cc1[nH]n(C(N)=S)c(=O)c1N=Nc1ccc2ccccc2c1", "activity change, negative = inhibition": -3.53}
{"smiles": "COc1c(Br)cc(Br)cc1/C=N/NC(=O)c1cccnc1", "activity change, negative = inhibition": -0.0712}
{"smiles": "CCOC(=O)C1=C(O)c2ccccc2C(=O)/C1=C\\c1ccc(CC)cc1", "activity change, negative = inhibition": -7.74}
{"smiles": "COc1cc2c(cc1OC)-c1cc(NC3CCCC3)nc(=O)n1CC2", "activity change, negative = inhibition": -0.848}
{"smiles": "NC(=S)N=Nc1c(O)n(CCCl)c2ccccc12", "activity change, negative = inhibition": -0.383}
{"smiles": "CCCSc1nc(C)c(C(C)=O)cc1C#N", "activity change, negative = inhibition": -0.455}
{"smiles": "CCN(CC)c1ccc(-c2nn3c(-c4ccccc4OC)nnc3s2)cc1", "activity change, negative = inhibition": -2.37}
{"smiles": "COC(=O)C1C(O)=C(C=Nc2ccccc2)C(=O)CC1(C)C", "note": "(configuration not stated)", "activity change, negative = inhibition": 0.611}
{"smiles": "Cc1cc(C)c2nc3sc(C(=O)N4CCOCC4)c(N)c3cc2c1", "activity change, negative = inhibition": -8.28}
{"smiles": "CN(CC(=O)O/N=C(\\N)c1ccccn1)S(=O)(=O)c1cc(Cl)ccc1Cl", "activity change, negative = inhibition": -0.248}
{"smiles": "CCCCC[C@H](O)/C=C/C1=C(CCCCCCC(=O)O)C(=O)CC1", "activity change, negative = inhibition": -0.832}
{"smiles": "COC(=O)C1C(O)=C(C=Nc2cccc3ccccc23)C(=O)CC1(C)C", "note": "(configuration not stated)", "activity change, negative = inhibition": -0.573}
{"smiles": "COCCn1nnnc1C(C(C)C)N(Cc1ccccc1)Cc1cc2cc(OC)ccc2[nH]c1=O", "note": "(configuration not stated)", "activity change, negative = inhibition": -1.07}
{"smiles": "COCCN(Cc1cc2cc(C)cc(C)c2nc1Cl)C(=O)Nc1ccccc1", "activity change, negative = inhibition": -1.1}
{"smiles": "CCO[C@H]1OC(C(=O)NCc2nc3ccccc3[nH]2)=C[C@@H](C2CC2)[C@@H]1CCCO", "activity change, negative = inhibition": -0.732}
{"smiles": "O=C(N/N=C/c1ccc(O)cc1)c1[nH]c2ccc(Br)cc2c1-c1ccccc1", "activity change, negative = inhibition": -7.64}
{"smiles": "Cc1cccc(NS(=O)(=O)c2ccc(-c3cnc(C4CC4)o3)cc2)c1C", "activity change, negative = inhibition": -14.9}
{"smiles": "COc1ccc(C=C2c3ccccc3C(=O)c3ccccc32)c(OC)c1", "activity change, negative = inhibition": -2.64}
{"smiles": "C=CCn1c(SCC(=O)NCCO)nc2sc(C)c(C)c2c1=O", "activity change, negative = inhibition": -0.853}
{"smiles": "Cc1noc(C)c1COc1ccc(CC(=O)NCc2ccccc2)cc1", "activity change, negative = inhibition": -1.46}
{"smiles": "CCCN1C(=O)C(=O)c2cc(Cl)ccc21", "activity change, negative = inhibition": -8.1}
{"smiles": "COc1ccc(OC)c(-c2cc(C(=O)Nc3c(C)nn(Cc4ccccc4)c3C)no2)c1", "activity change, negative = inhibition": -2.57}
{"smiles": "CCOC(=O)c1c(C)sc2c1N(C(C)=O)c1cc(Cl)ccc1S2", "activity change, negative = inhibition": -1.47}
{"smiles": "COc1ccc(C(=O)/C=C/c2ccc(OC)c(Cn3nnc4ccccc43)c2)cc1", "Potency": "16.4 µM (active)"}
{"smiles": "COc1cccc(-c2nnc(Nc3nc4c(F)cccc4s3)o2)c1", "activity change, negative = inhibition": 37.5}
{"smiles": "NC(=S)N/N=C1\\CC(c2ccc3c(c2)OCCCO3)Oc2ccc(F)cc21", "note": "(configuration not stated)", "activity change, negative = inhibition": -4.5}
{"smiles": "Cc1onc(-c2ccccc2)c1-c1nc2cc(Cl)ccc2c(=O)o1", "activity change, negative = inhibition": -14.1}
